Here are results for 27 compounds from the supplement of paper PMC10037445.

For assay [1], the system named is RAW-Dual. In words: NF-kB SEAP reporter activity, fold change vs agonist alone; cytotoxicity flag (confluency mask): not cytotoxic; higher = enhanced NF-kB activity. An outline of the steps: (§1)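 RAW-Dual macrophages were seeded in DMEM at 50,000 cells/well in 384-well plates, given 50 nL of library stock by pin tool, and given a PRR agonist 1 h later. Plates were held at 37 °C, 5% CO2 for 20 hours, after which supernatant was read for IRF by QuantiLuc luminescence and for NF-κB by QuantiBlue absorbance at 620 nm. Reporter activity is expressed as fold change over wells that received agonist alone. A well was called cytotoxic when IncuCyte confluency fell below 70% of agonist controls in both mask sets.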

Assay [2] relates to RAW-Dual. As to the kind of experiment: NF-kB SEAP reporter activity, fold change vs agonist alone; higher = enhanced NF-kB activity. In short, it runs like this: as §1
For assay [3], the system named is RAW-Dual. In words: NF-kB SEAP reporter activity, fold change vs agonist alone; cytotoxicity flag (confluency mask): cytotoxic (confluency <70% of control); higher = enhanced NF-kB activity. In short, it runs like this:
as §1

[4] abbreviates: agonist: ODN 1826 (TLR9) 0.5 ug/mL.
[5] abbreviates: agonist: Pam2CSK4 (TLR2/6) 0.1 ug/mL.
Setting [6] is: agonist: Pam3CSK4 (TLR2/1) 0.1 ug/mL.
[7] abbreviates: library stock concentration (final ~1000-fold dilution): 10 mM, cytotoxicity flag (confluency mask): not cytotoxic, agonist: Imiquimod (TLR7) […].
The mark [8] stands for this setting: library stock concentration (final ~1000-fold dilution): 10 mM, cytotoxicity flag (confluency mask): not cytotoxic, agonist: MPLA (TLR4) […].

The full ranking holds about 2,900 compounds; the median of “NF-kB SEAP reporter activity, fold change vs agonist alone” is about 0.99, and the highest 2% start at about 2.6. The sample as a whole holds a higher share of the highest values than the screen did.

With `CCCCCCCCCCCCCCCCCC(=O)O` (library stock concentration (final ~1000-fold dilution): 10 mM), the “NF-kB SEAP reporter activity” value is 0.849 in assay [1] (agonist: LPS (TLR4) 0.1 ug/mL), 1.02 in assay [1] (setting [4]), 0.95 in assay [1] (setting [5]) and 1.17 in assay [1] (setting [6]).

With `CCCC(=O)Nc1cccc(NC(=O)c2ccccc2Br)c1`, the results for the “NF-kB SEAP reporter activity” value in assay [2] (setting [7]) and in assay [2] (setting [8]) were 1.06 and 0.952, respectively.

For the compound `CCc1ccc(NC(=O)Nc2ccccc2)cc1`, the results for the “NF-kB SEAP reporter activity” value in assay [2] (setting [7]) and in assay [2] (setting [8]) were 0.892 and 1.01, respectively.

Regarding `CCCCCCCCCCCCCCCCCC(=O)O`, the “NF-kB SEAP reporter activity” value in assay [2] (setting [7]) came to 0.96; in assay [2] (setting [8]) it was 1.05.

As to `CCc1ccc(NC(=O)Nc2ccccc2)cc1` (library stock concentration (final ~1000-fold dilution): 10 mM), the “NF-kB SEAP reporter activity” value in assay [1] (agonist: LPS (TLR4) 0.1 ug/mL) stood at 1.12; in assay [1] (setting [4]) it was 0.823; in assay [1] (setting [5]) it was 0.702; in assay [1] (setting [6]), 0.652.

On to `O=C(CCCCCCC(=O)NO)NO` (library stock concentration (final ~1000-fold dilution): 10 mM), for which the “NF-kB SEAP reporter activity” value in assay [1] (agonist: LPS (TLR4) 0.1 ug/mL) stood at 3.77; in assay [1] (setting [4]) it was 1.62; in assay [1] (setting [5]), 0.78; in assay [1] (setting [6]), 1.21.

In the case of `O=C(CCCCCCCC(=O)NCCO)NCCO` (library stock concentration (final ~1000-fold dilution): 10 mM), the “NF-kB SEAP reporter activity” value came to 1.2 in assay [1] (agonist: LPS (TLR4) 0.1 ug/mL), 0.998 in assay [1] (setting [4]), 0.991 in assay [1] (setting [5]) and 0.856 in assay [1] (setting [6]).

With `O=C(CCCCCCC(=O)Nc1ccccc1)NO` (library stock concentration (final ~1000-fold dilution): 10 mM), the “NF-kB SEAP reporter activity” value in assay [3] (agonist: LPS (TLR4) 0.1 ug/mL) amounted to 6.47; in assay [3] (setting [4]), 2.34; in assay [3] (setting [5]), 0.808; in assay [3] (setting [6]) it was 1.86.

Turning to `O=C(CCCCCCC(=O)NO)NO`, the “NF-kB SEAP reporter activity” value is 2.03 in assay [2] (setting [7]) and 2.57 in assay [2] (setting [8]).

In the case of `O=C(CCCCCCCC(=O)NCCO)NCCO`, the entries for the “NF-kB SEAP reporter activity” value in assay [2] (setting [7]) and in assay [2] (setting [8]) were 0.913 and 1.03, respectively.

As to `O=C(CCCCCCC(=O)Nc1ccccc1)NO`, the “NF-kB SEAP reporter activity” value in assay [2] (library stock concentration (final ~1000-fold dilution): 10 mM, cytotoxicity flag (confluency mask): cytotoxic (confluency <70% of control), agonist: Imiquimod (TLR7) […]) came to 2.38; in assay [2] (library stock concentration (final ~1000-fold dilution): 10 mM, cytotoxicity flag (confluency mask): cytotoxic (confluency <70% of control), agonist: MPLA (TLR4) […]), 2.6.

With `CCCC(=O)Nc1cccc(NC(=O)c2ccccc2Br)c1` (library stock concentration (final ~1000-fold dilution): 10 mM), the “NF-kB SEAP reporter activity” value worked out at 0.939 in assay [1] (agonist: LPS (TLR4) 0.1 ug/mL), 0.996 in assay [1] (setting [4]), 0.966 in assay [1] (setting [5]) and 1.15 in assay [1] (setting [6]).

For `Br.COc1cc(Br)c(Nc2nc(-c3c(C)nc4ncccn34)cs2)c(Br)c1`, the “NF-kB SEAP reporter activity” value in assay [2] (setting [7]) was 1.42; in assay [2] (setting [8]), 2.42.

As for `Br.COc1cc(Br)c(Nc2nc(-c3c(C)nc4ncccn34)cs2)c(Br)c1` (library stock concentration (final ~1000-fold dilution): 10 mM), the “NF-kB SEAP reporter activity” value was 1.91 in assay [1] (agonist: LPS (TLR4) 0.1 ug/mL), 1.96 in assay [1] (setting [4]), 0.305 in assay [1] (setting [5]) and 0.861 in assay [1] (setting [6]).

For the compound `Cl.O=C1CN2Cc3c(ccc(Cl)c3Cl)NC2=N1`, the “NF-kB SEAP reporter activity” value in assay [2] (setting [7]) was 1.34; in assay [2] (setting [8]) it was 1.26.

For the compound `Cl.O=C1CN2Cc3c(ccc(Cl)c3Cl)NC2=N1` (library stock concentration (final ~1000-fold dilution): 10 mM), the “NF-kB SEAP reporter activity” value in assay [1] (agonist: LPS (TLR4) 0.1 ug/mL) is 0.887; in assay [1] (setting [4]), 1.24; in assay [1] (setting [5]) it was 0.872; in assay [1] (setting [6]), 1.01.

As for `CC(C)CC(NP(=O)(O)OC1OC(C)C(O)C(O)C1O)C(=O)NC(Cc1c[nH]c2ccccc12)C(=O)O` (stereo not given), the figures for the “NF-kB SEAP reporter activity” value in assay [2] (setting [7]) and in assay [2] (setting [8]) were 0.973 and 1.03, respectively.

On to `CC(C)CC(NP(=O)(O)OC1OC(C)C(O)C(O)C1O)C(=O)NC(Cc1c[nH]c2ccccc12)C(=O)O` (stereo not given) (library stock concentration (final ~1000-fold dilution): 10 mM), for which the “NF-kB SEAP reporter activity” value was 1.04 in assay [1] (agonist: LPS (TLR4) 0.1 ug/mL), 0.986 in assay [1] (setting [4]), 1.05 in assay [1] (setting [5]) and 1.41 in assay [1] (setting [6]).

With `CCc1ccc(NC(=O)Nc2c[nH]c3ccccc23)cc1`, the “NF-kB SEAP reporter activity” value was 0.782 in assay [2] (library stock concentration (final ~1000-fold dilution): 1 mM, cytotoxicity flag (confluency mask): not cytotoxic, agonist: Imiquimod (TLR7) […]) and 0.736 in assay [2] (library stock concentration (final ~1000-fold dilution): 1 mM, cytotoxicity flag (confluency mask): not cytotoxic, agonist: MPLA (TLR4) […]).

As for `CCc1ccc(NC(=O)Nc2c[nH]c3ccccc23)cc1` (library stock concentration (final ~1000-fold dilution): 1 mM), the “NF-kB SEAP reporter activity” value in assay [1] (agonist: LPS (TLR4) 0.1 ug/mL) turned out to be 0.445; in assay [1] (setting [4]), 0.702; in assay [1] (setting [5]) it was 0.417; in assay [1] (setting [6]) it was 0.365.

Take `CN(C(=O)n1cnc(-c2ccc[n+]([O-])c2)c1)C1CCCCC1` (library stock concentration (final ~1000-fold dilution): 10 mM): the “NF-kB SEAP reporter activity” value in assay [1] (agonist: LPS (TLR4) 0.1 ug/mL) was 1.04; in assay [1] (setting [4]), 0.925; in assay [1] (setting [5]) it was 0.966; in assay [1] (setting [6]), 1.01.

As for `CN(C(=O)n1cnc(-c2ccc[n+]([O-])c2)c1)C1CCCCC1`, the “NF-kB SEAP reporter activity” value in assay [2] (setting [7]) is 0.995; in assay [2] (setting [8]) it was 1.03.

As to `CC(=O)Oc1cc2c(cc1Cl)C(c1ccccc1C(=O)O)c1cc(Cl)c(OC(C)=O)cc1O2` (library stock concentration (final ~1000-fold dilution): 10 mM), the “NF-kB SEAP reporter activity” value came to 1.48 in assay [1] (agonist: LPS (TLR4) 0.1 ug/mL), 1.24 in assay [1] (setting [4]), 1.12 in assay [1] (setting [5]) and 1.05 in assay [1] (setting [6]).

For the compound `CC(=O)Oc1cc2c(cc1Cl)C(c1ccccc1C(=O)O)c1cc(Cl)c(OC(C)=O)cc1O2`, the “NF-kB SEAP reporter activity” value in assay [2] (setting [7]) was determined as 1.04; in assay [2] (setting [8]), 1.41.

Take `COc1cc(C2CC(c3ccccc3)=NN2C(N)=S)cc(OC)c1OC` (stereo not given) (library stock concentration (final ~1000-fold dilution): 10 mM): the “NF-kB SEAP reporter activity” value in assay [1] (agonist: LPS (TLR4) 0.1 ug/mL) is 1.16; in assay [1] (setting [4]), 1.25; in assay [1] (setting [5]), 0.997; in assay [1] (setting [6]) it was 1.13.

Take `COc1cc(C2CC(c3ccccc3)=NN2C(N)=S)cc(OC)c1OC` (stereo not given): the “NF-kB SEAP reporter activity” value in assay [2] (setting [7]) was 1.58; in assay [2] (setting [8]) it was 1.29.

Consider `O=C(c1ccc(C(=O)N2CCC(N3CCCC3)CC2)c(Nc2ccccc2)c1)N1CCC(N2CCCC2)CC1`, for which the “NF-kB SEAP reporter activity” value in assay [2] (setting [7]) is 0.917; in assay [2] (setting [8]), 1.12.
